Test results taken from PubChem BioAssay AID1986 (Sanford-Burnham Center for Chemical Genomics, 2009).
In all, about 290,000 compounds went through this assay and about 890 (0.31%) were called active. No stated cut-off is given here; in the data, active means inhibition mostly above about 52% (no sharp cut-off); inactive means mostly below about 76%. Only a selection was taken, and actives are over-represented in it overall.

Test: inhibitors of HIV fusion peptide binding, primary screen, biochemical, uHTS, fluorescence dequenching (AID 1986)
Details: cell-free peptide binding, 30 min, stronger effect = higher value
[1] = measured here: repeat confirmation average inhibition, at 18.6 µM

Compound	inhibition (at 20 µM)	inhibition [1] [%]
CC(C)C1Nc2ccc(C(=O)O)cc2C2C=CCC21 (stereo not drawn)	50.1% (active)	
CN(C)C(=O)c1ccc(-c2cc(C(F)(F)F)nn2C)s1	-1.2% (inactive)	
O=C(O)/C=C/C(=O)N(CC1CCCO1)C1CC(=O)N(c2c(Cl)cccc2Cl)C1=O (stereo not drawn)	7.8% (inactive)	
Cc1cc[n+](-c2[nH]c(=O)sc2/C=N/N=C(\[O-])c2ccccc2)cc1	10.5% (inactive)	
COc1ccc(-c2nc(N3CCCCCC3)sc2C(=O)c2ccccc2)cc1	0.2% (inactive)	
CC(=O)c1sc(NS(=O)(=O)c2ccc(C)cc2)nc1-c1ccccc1	19.8% (inactive)	
COc1ccc(C(=O)C23CC4CC(C2)CC(C(=O)c2ccc(OC)cc2)(C4)C3)cc1	-1.1% (inactive)	
COc1cc(CNCc2ccccc2Cl)ccc1OCC(=O)NC1CCCCC1	0.7% (inactive)	
C=C1CCN([C@@H](C)C(=O)OCc2cccc(C)c2)S(=O)(=O)c2ccccc21	1.3% (inactive)	
COc1c(O)cc2c(c1O)C(=O)CC(c1ccccc1)O2 (stereo not drawn)	-1.5% (inactive)	
Cc1ccc(-c2nn(CCC(=O)O)cc2/C=C\C(=O)c2ccc(Br)cc2)cc1	48.6% (inactive)	
C=CCn1c(SC(C)C(=O)NCc2ccc3c(c2)OCO3)nnc1C1CCCCC1 (stereo not drawn)	-0.3% (inactive)	
CCC1=NN2C(=N)/C(=C\c3cccn3-c3ccc(C)cc3C)C(=O)N=C2S1	51% (active)	
O=C1OC(c2ccco2)=N/C1=C\c1ccc(-c2cccc(C(F)(F)F)c2)o1	55.6% (active)	164
COc1cc(OC)c(OC)cc1/C=C1\Oc2cc(OCC(=O)N3Cc4ccccc4C[C@H]3C(=O)O)ccc2C1=O	123% (active)	106
CC(C)CSC1=NSC2=NC(=O)/C(=C\c3ccccc3)C(=N)N12	46.5% (inactive)	
COc1ccc(NC(=O)c2ccccc2NS(=O)(=O)c2ccc(C)cc2)c([N+](=O)[O-])c1	1.8% (inactive)	
O=c1oc2c(O)c(O)cc3c(=O)oc4c(O)c(O)cc1c4c23	54.2% (active)	
CCCOc1c(Br)cc(C(N)=O)cc1OCC	-1.3% (inactive)	
CN(C)c1ccc(O)c2c1CC1CC3[C@@H](N(C)C)C(=O)C(C(N)=O)=C(O)[C@]3(O)C(=O)C1=C2O (stereo partly drawn)	54% (inactive)	4.9

Compound	inhibition (at 20 µM)	inhibition [1] [%]
CCCN1C(=O)/C(=C/c2c(NCCCOC(C)C)nc3c(C)cccn3c2=O)SC1=S	1.8% (inactive)	
COc1ccccc1NC(=O)CSc1nnc(Cn2c(=O)sc3ccccc32)n1C	0.2% (inactive)	
Cc1ccsc1/C=N/NC(=O)c1ccccn1	-0.7% (inactive)	
CCCCCCNc1cc2n(c(=O)n1)CCc1cc(OC)c(OC)cc1-2	-3.2% (inactive)	
O=S(=O)(Nc1cccc(S(=O)(=O)N2CCCCCC2)c1)c1ccccc1	-0.4% (inactive)	
COC(=O)CN1C(=S)N(c2ccc(OC)cc2)C(=O)/C1=C/c1ccc(N2CCOCC2)cc1	73.4% (active)	
CCCNC(=O)NC(=O)CSc1nnc(C)n1N	1.6% (inactive)	
O=C1c2ccccc2-c2onc3c(N4CCN(CCO)CC4)cc(N4CCN(C(=O)c5ccco5)CC4)c1c23	5.9% (inactive)	
COc1ccc(/C=c2\s/c(=C/C(=O)c3ccc(C)cc3)[nH]c2=O)cc1OC	77.2% (active)	
O=C1NC(=S)N(C(=O)c2ccc(F)cc2)/C1=C/c1cccnc1	4.6% (inactive)	
O=C1c2ccccc2C(=O)N1c1ccc(Cl)cc1	-5.5% (inactive)	
COc1cc(/C=C2/C(=N)N3C(SC)=NSC3=NC2=O)ccc1OC(=O)c1ccco1	59.5% (inactive)	17.2
CC1=CC2=NC(=O)/C(=C\c3ccc(-c4ccc(Cl)cc4)o3)C(=N)N2O1	13.2% (inactive)	
O=c1cc2oc3cc(O)c(O)cc3c(-c3ccccc3[N+](=O)[O-])c-2cc1O	34.3% (inactive)	
CCc1ccc[n+](-c2[nH]c(=O)sc2/C=N/NC([S-])=Nc2ccccc2)c1	57% (active)	
COc1ccc(OC)c(-n2c(=S)[nH]c3cc(C(=O)N4CCC(C(N)=O)CC4)ccc3c2=O)c1	-0.3% (inactive)	
O=c1c(-c2nc3ccccc3o2)c2oc3ccccc3n2c2ccccc12	-2.3% (inactive)	
CCOC(=O)CNC(=O)CNC(=O)Cn1ccc2ccccc2c1=O	-0.8% (inactive)	
Oc1c(Br)cc(/C=N/n2c(-c3ccccc3)n[nH]c2=S)cc1Br	64.4% (inactive)	15.2
COc1ccccc1CN1C(=S)SC(C)(C)C1NO (stereo not drawn)	-0.5% (inactive)	

Compound	inhibition (at 20 µM)	inhibition [1] [%]
C=CCNC(=S)NNc1nc(N2CCCC2)nc(N2CCCC2)n1	-0.8% (inactive)	
Cc1ccc(CNCc2ccc3c(c2)OCO3)c(C)c1	-1.9% (inactive)	
COC(=O)c1sc2ccccc2c1NC(=O)c1ccc(S(=O)(=O)N2CC(C)CC(C)C2)cc1 (stereo not drawn)	-1.5% (inactive)	
Cc1ccc(O)c(N=Cc2cc(Cc3ccccc3)cc([N+](=O)[O-])c2O)c1	58% (inactive)	14.2
CCS(=O)(=O)c1ccc2oc(Nc3cc(Cl)ccc3OC)nc2c1	-1% (inactive)	
CCN1C(=O)/C(=C/c2ccc(N3CCCC3)cc2)NC1=S	149% (inactive)	
CN(C)c1ccc(/C=C2\SC(N3CCCCC3)=NC2=O)cc1	74.1% (active)	50.6
Cc1ccccc1-n1ncc2c1CC(C)(C)CC2NC(=O)c1cn[nH]c1C (stereo not drawn)	-0.7% (inactive)	
COc1ccc2c(ccc[n+]2CC(=O)c2ccccc2)c1	1.3% (inactive)	
Nc1nnc(SCc2ccc([N+](=O)[O-])cc2)s1	0.4% (inactive)	
COc1ccc(N=C2S/C(=C\c3ccc(N4CCOCC4)o3)C(=O)N2CCc2c[nH]c3ccccc23)cc1	14.3% (inactive)	
COc1ccc(NC(=O)CC2Nc3cccc4cccc(c34)NC2=O)cc1 (stereo not drawn)	51.5% (inactive)	-2.3
O=C(NNC(=S)NC1CCCCC1)c1ccccc1O	3.3% (inactive)	
CN(C)c1ncc(/C=C2/C(=O)NC(=S)N(C3CCCCC3)C2=O)cn1	32.3% (inactive)	
O=c1c2cn[nH]c2[nH]c(=S)n1-c1ccccc1	1.4% (inactive)	
CC(CCC(=O)O)C1CC[C@H]2C3CCC4CC(=O)CCC4(C)[C@H]3CC(=O)C12C (stereo partly drawn)	-1.2% (inactive)	
Cc1cc2c(ncn2Cc2ccccc2)c(NS(C)(=O)=O)c1C	-1% (inactive)	
O=C(C[n+]1ccc(C(=O)NCc2ccccc2)cc1)c1ccc(Cl)cc1	1.3% (inactive)	
COc1ccc(/C=N/Nc2nc3ccccc3s2)cc1O	-3.2% (inactive)	
NC1=NC[C@H](CC2CCCCC2)N1CCc1cc(C(F)(F)F)cc(C(F)(F)F)c1	0.6% (inactive)	
